For 39 compounds, outcome and AC50 results are on record in PubChem BioAssay (EPA / NIEHS).

Molecules are shown by their SMILES. “And” between values parts separate entries of the source, which are not always exact repeats. Equal entries are not always repeated. Results filed as inconclusive are left out. More than one record can exist for a structure, and the calls need not agree. The source made the active and inactive calls. Rule for the calls: active = hit-call score of the fitted dose curve at least 0.9, where 1 is the maximum; inconclusive = response in the unintended direction; inactive = score below 0.9.

As usually defined, the AC50 is the concentration giving half of the maximal activity seen.

Chain of Cellular tumor antigen p53 (Homo sapiens) (P04637 whole entry, looked up, the tested form may be a part): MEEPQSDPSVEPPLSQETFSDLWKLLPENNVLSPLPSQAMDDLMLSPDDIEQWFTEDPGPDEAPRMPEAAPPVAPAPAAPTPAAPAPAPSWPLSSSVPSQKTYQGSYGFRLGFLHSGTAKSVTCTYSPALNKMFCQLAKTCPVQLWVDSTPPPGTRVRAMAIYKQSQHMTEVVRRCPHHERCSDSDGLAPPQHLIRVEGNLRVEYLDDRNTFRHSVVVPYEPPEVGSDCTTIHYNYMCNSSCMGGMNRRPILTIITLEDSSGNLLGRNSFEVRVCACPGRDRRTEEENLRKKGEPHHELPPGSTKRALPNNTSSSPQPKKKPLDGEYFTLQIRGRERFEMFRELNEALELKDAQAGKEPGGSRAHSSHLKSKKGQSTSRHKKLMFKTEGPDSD

The experiment has as its target Cellular tumor antigen p53 (Homo sapiens) (UniProt P04637). In words: TOX21_p53_BLA_p2_ratio: Tox21 HCT-116 p53 Agonism Beta-lactamase Assay, Ratio, Phase 2 (AID 2283592). From the text: TOX21_p53_BLA_p2 is a cell-based, single-readout assay that uses HCT116, a human intestinal cell line, […] in a 1536-well plate.TOX21_p53_BLA_p2_ratio is an assay readout measuring reporter gene via receptor activity and designed using inducible reporter (beta lactamase induction) detected with GAL4 b-lactamase reporter gene. The signal is derived from the ratio of cleaved (ch2) to uncleaved (ch1) reporter gene substrate used as the measure of target activity.Data from the assay component TOX21_p53_BLA_p2_ratio was analyzed into 1 assay endpoint. This assay endpoint, TOX21_p53_BLA_p2_ratio, was analyzed in the positive analysis fitting direction relative to DMSO as the negative control and baseline of activity. Using a type of inducible reporter, gain-of-signal activity can be used to understand changes in the reporter gene as they relate to the gene TP53. Furthermore, this assay endpoint can be referred to as a primary readout, because this assay has produced multiple assay endpoints and this ratio serves a reporter gene function to understand target activity. To generalize the intended target to other relatable targets, this assay endpoint is annotated to the DNA binding intended target family, where the subfamily is tumor suppressor.
Thawing Method: Place 14 mL of pre-warmed thaw medium into a 15 mL of conical tub. Remove the vial of cells to be thawed from liquid nitrogen and thaw rapidly by placing at 37C in a water bath with gentle agitation for 1-2 minutes. Decontaminate the vial by wiping with 70% ethanol before opening in a biological safety cabinet. Transfer the vial contents drop-wise into 14 mL of thaw medium in a sterile 15-mL conical tub. Centrifuge cells at 900 rpm for 4 minutes and resuspend in thaw medium. Transfer contents to the T75 tissue culture flask containing Thaw Medium and place flask in a humidified 37C/5% CO2 incubator. Switch to growth medium at first passage.Propagation Method: Aspirate medium, rinse once in DPBS, add 0.25% Trypsin/EDTA and swirl to coat the cell evenly. Add an equal volume of Growth Medium to inactivate Trypsin after 2-3 minutes incubation at 37C. Centrifuge cells at 900 rpm for 4 minutes and resuspend in growth medium. Cell should be passage or fed at least twice a week.Assay Protocol: Harvest cells from culture in growth medium and resuspend in assay medium. 2.2 Dispense 4000 cells/5 uL/well into 1536-well black/clear bottom plates using a Multidrop dispenser. After the cells were incubated at 37C for 5 hours, 23 nL of compounds dissolved in DMSO were transferred to the assay plate by a PinTool resulting in a 217-fold dilution. Incubate the plates for 16 hours at 37C, 5% CO2. Add 1 uL of 6X LiveBLAzer FRET B/G (CCF4-AM) Substrate Mixture to each well using a BioRAPTR dispenser and incubate the plates at room temperature for 2 hours. Measure fluorescence intensity at 460 and 530 nm emission and 405 nm excitation by an Envision detector. Data is expressed as the ratio of 460nm/530nm emissions. Add 4 uL of Cell-titer Glo to each well using BioRAPTR and incubate the plates at room temperature for 2 hours. Measure fluorescence intensity by a VewLux plate reader.
Take `CCCCCCC#N`: the result was inactive.

As to `CCCN`, the result was inactive.

Turning to `CN[C@H]1C[C@@H](N)[C@H](O)[C@@H](O[C@@H]2O[C@H](CO)[C@H](O)[C@@H]3OC4(O[C@H]23)O[C@H](C(N)CO)[C@H](O)[C@H](O)C4O)[C@@H]1O` (stereo not given in full), the result was inactive.

Regarding `CCN(CC)CCOC(=O)C(O)(c1ccccc1)c1ccccc1`, the outcome was inactive.

Take `CCOP(=S)(OCC)Oc1cc(-c2ccccc2)on1`: the outcome was inactive.

With `CC(N)Cc1ccc2c(c1)OCO2` (stereo not given), the result was inactive.

Regarding `ClC(Cl)(Cl)Br`, the result was inactive.

As for `CCOc1cc(OP(=S)(OC)OC)nc(CC)n1`, the outcome was inactive.

Turning to `CCCC[n+]1cccc(C)c1`, the outcome was inactive.

With `O=c1[nH]c(Cl)c(Cl)cc1Cl`, the outcome was inactive.

As for `ClC1=C(Cl)C2(Cl)C(CBr)CC1(Cl)C2(Cl)Cl` (stereo not given), the result was inactive.

`C[C@]12C/C(=C/O)C(=O)C[C@@H]1CC[C@@H]1[C@@H]2CC[C@@]2(C)[C@H]1CC[C@]2(C)O`: the result was inactive and the AC50 was 42.5 µM (active).

For `[H+].[H+].[Hg+2].[O-]B([O-])[O-].[c-]1ccccc1`, the AC50 was 1.73 µM (active).

As for `CC(N)=S`, the outcome was inactive.

Consider `ClC=C(Cl)Cl`, for which the result was inactive.

Regarding `CC[n+]1c(-c2ccccc2)c2cc(N)ccc2c2ccc(N)cc21`, the AC50 is 1.43 µM (active) and 9.38 µM (active) and 2.95 µM (active).

Regarding `O=C(Nc1ccccc1)N(Cc1ccc(Cl)cc1)C1CCCC1`, the result was inactive.

Regarding `CC(=O)C(Cl)Cl`, the outcome was inactive.

Consider `C[C@]12CC[C@@H]3c4ccc(OC(=O)N(CCCl)CCCl)cc4CC[C@H]3[C@@H]1CC[C@@H]2OP(=O)(O)O`, for which the AC50 was 8.82 µM (active) and 26.6 µM (active).

For `c1ccccc1`, the outcome was inactive.

As to `O=C(NCc1cccnc1)Nc1ccc([N+](=O)[O-])cc1`, the result was inactive.

Turning to `c1ccc2c(c1)[nH]c1cnccc12`, the result was inactive.

For `OC(O)C(Cl)(Cl)Cl`, the outcome was inactive.

As for `COc1ccc2c3c1O[C@H]1[C@@H](O)C=C[C@H]4[C@@H](C2)NCC[C@@]341`, the outcome was inactive.

As for `COP(=S)(OC)Oc1ccc([N+](=O)[O-])cc1Cl`, the result was inactive.

`CC(Cc1ccc(C(C)(C)C)cc1)CN1C[C@@H](C)O[C@@H](C)C1` (stereo not given in full): the outcome was inactive.

As for `Cc1nnc2n1-c1sc(CCc3ccc(CC(C)C)cc3)cc1C(c1ccccc1Cl)=NC2C` (stereo not given), the concentration at half-maximal activity (AC50) was 31 µM (active).

`O=[N+]([O-])c1ccc([As](=O)(O)O)cc1`: the outcome was inactive.

For `FC(F)(F)c1cccc(C2=CCN(CCc3ccc4ccccc4c3)CC2)c1`, the result was inactive.

On to `NCc1cccnc1`, for which the result was inactive.

In the case of `O=C1C[C@@H]2OCC=C3CN4CC[C@]56c7ccccc7N1[C@H]5[C@H]2[C@H]3C[C@H]46` (tested in a mixture with another compound), the outcome was inactive.

Take `CCOP(=S)(OCC)SCCl`: the result was inactive.

`N#CCCCCC#N`: the result was inactive.

`C=C[C@H]1CN2CC[C@H]1C[C@H]2[C@H](OC(=O)OCC)c1ccnc2ccc(OC)cc12`: the result was inactive.

Regarding `Cc1ccc(Cl)c(O)c1`, the result was inactive.

As to `CC(O)CN1CCN(CC(=O)[O-])CCN(CC(=O)[O-])CCN(CC(=O)[O-])CC1.[Gd+3]` (stereo not given), the result was inactive.

As for `CCC[CH2][Sn]([CH2]CCC)([CH2]CCC)[O][Sn]([CH2]CCC)([CH2]CCC)[CH2]CCC`, the outcome was inactive.

Turning to `COC1=CC=C2[C@H]3Cc4ccc(OC)c5c4[C@@]2(CCN3C)[C@H]1O5`, the result was inactive.

Turning to `CC(C)[C@@]1(NC(=O)[C@@H]2C[C@@H]3c4cccc5[nH]cc(c45)C[C@H]3N(C)C2)O[C@@]2(O)[C@@H]3CCCN3C(=O)[C@H](Cc3ccccc3)N2C1=O`, the outcome was inactive.
